From PubChem BioAssay (NCATS)
Results filed as inconclusive are left out. A call without a number means that no potency is given here. Calls of active or inactive are those of the source. Calls follow the shape of the dose curve; as a rule, active = well fitted curve in the direction sought with a large enough effect; inconclusive = small, poorly fitted or top-dose-only effect, or another doubt; inactive = no such curve, though single readings can be large or run the other way.

Target: Nuclear receptor subfamily 1 group I member 3 (Homo sapiens) (UniProt Q14994)
Assay: Primary qHTS for antagonist of constitutive androstane receptor (CAR) against the NCATS DSHEA and TCM libraries (AID 1794836);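 also: HepG2 cells stably expressing hCAR with CYP2B6 luciferase reporter stimulated by CITCO; series mostly up to about 40 µM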
In short: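 Antagonist mode: CAR reporter luminescence (ONE-Glo) in HepG2-CYP2B6-hCAR cells stimulated with 48 uM CITCO (final) over 24 h at 37 C, compounds titrated; viability read first by CellTiter-Fluor fluorescence.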

Chain of Nuclear receptor subfamily 1 group I member 3 (Homo sapiens) (Q14994 whole entry, looked up): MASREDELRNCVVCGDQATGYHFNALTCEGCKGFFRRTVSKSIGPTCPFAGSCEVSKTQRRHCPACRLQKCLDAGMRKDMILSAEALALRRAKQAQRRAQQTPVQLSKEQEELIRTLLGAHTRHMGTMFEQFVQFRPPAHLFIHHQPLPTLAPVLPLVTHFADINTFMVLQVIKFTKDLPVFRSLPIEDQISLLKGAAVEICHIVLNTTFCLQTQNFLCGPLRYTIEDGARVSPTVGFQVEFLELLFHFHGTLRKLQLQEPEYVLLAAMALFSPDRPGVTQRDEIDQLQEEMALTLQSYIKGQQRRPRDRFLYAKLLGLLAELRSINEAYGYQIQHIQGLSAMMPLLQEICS

**Q.** With `Cc1ccc(O)c(O)c1` as the compound, how does the Potency read?
**A.** inactive

**Q.** For `COc1cc(-c2oc3cc(O)cc(O)c3c(=O)c2O)ccc1O`, which Potency is on record?
**A.** inactive

**Q.** For `C=C1C[C@@]23CC[C@H]4[C@@](C)(CCC[C@@]4(C)C(=O)O[C@@H]4O[C@H](CO)[C@@H](O)[C@H](O)[C@H]4O[C@@H]4O[C@H](CO)[C@@H](O)[C@H](O)[C@H]4O)[C@@H]2CC[C@]1(O[C@@H]1O[C@H](CO)[C@@H](O)[C@H](O)[C@H]1O[C@@H]1O[C@H](CO)[C@@H](O)[C@H](O)[C@H]1O)C3`, which Potency is on record?
**A.** inactive
